From PubChem BioAssay
a7 integrin act: qHTS for Activators of Integrin-Mediated Alleviation for Muscular Dystrophy | 350,000 compounds, 0.064% hits | AID 624291, 2012 | Potency, µM (titrated, usually from 38.3 µM), actives largely listed as activators | alpha7betagal myoblasts, beta-gal FDG fluorescence, 48 h; note: nearly all actives have a fitted effect of over 60% in size
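alpha7betagal+/- myoblasts (passage 13, 250/well) treated 48 h at 37C with compounds at 1:260 dilution of DMSO stock. Lysed, then beta-galactosidase activity read as FDG fluorescence (ex 480/em 540) after 30 min, with pre-read for autofluorescence.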
GLP1R ag: qHTS of GLP-1 Receptor Agonists; Glucagon-like peptide 1 receptor (Homo sapiens), P43220; HEK293 GLP-1R CRE-luciferase, luminescence, 4-6 h; cells express a hypersensitive GLP-1R form; Potency, µM (highest dose often 45.6 µM), actives largely listed as activators; 380,000 compounds, 0.007% hits; AID 624172, 2012
Target sequence (P43220 whole entry, looked up): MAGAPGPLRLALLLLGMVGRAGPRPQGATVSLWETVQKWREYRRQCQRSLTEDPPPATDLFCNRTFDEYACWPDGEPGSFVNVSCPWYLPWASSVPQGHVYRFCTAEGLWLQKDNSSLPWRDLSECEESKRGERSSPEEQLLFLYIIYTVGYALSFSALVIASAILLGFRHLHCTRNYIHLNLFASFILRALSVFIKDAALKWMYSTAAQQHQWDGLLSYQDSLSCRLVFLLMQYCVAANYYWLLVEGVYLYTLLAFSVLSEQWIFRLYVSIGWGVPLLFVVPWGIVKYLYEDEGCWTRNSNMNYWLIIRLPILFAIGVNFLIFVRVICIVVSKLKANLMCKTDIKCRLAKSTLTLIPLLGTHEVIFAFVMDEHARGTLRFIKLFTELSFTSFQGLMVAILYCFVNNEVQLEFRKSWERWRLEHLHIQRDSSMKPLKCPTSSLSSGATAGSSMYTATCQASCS
BRCA1 expr up: qHTS Assay to Identify Small Molecule Activators of BRCA1 Expression; 380,000 compounds, 1.1% hits; Potency, µM (highest dose often 46.1 µM), usual class: activators; MCF7-BRCA1-FFLuc reporter, luminescence, 48 h; response scale: scaled: vehicle 0%, 10 µM genistein 100%; note: nearly all actives have a fitted effect of over 80% in size
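Using MCF7 cells harboring a BRCA1 firefly luciferase reporter, plated 2 h before compound pinning, the screen measured luminescence after 48 h incubation. Responses were normalized to DMSO and 10 microM genistein, then fitted for concentration-effect.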
GLP1R cytotox: qHTS of GLP-1 Receptor Inverse Agonists: Cytotox Screen. HEK293 cAMP-luciferase reporter cells, luminescence, 24 h. Potency, µM (top dose mostly 38.3 µM), most hits filed as inhibitors. 410,000 compounds, 0.13% hits. AID 624418, 2012;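 note: loss of luciferase light is scored as toxicity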
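Step one: seed cells (200 cells/uL, DMEM with 10% Nu serum, 1% pen-strep). Step two: 12-hour incubation at 37 deg C. Step three: pin 23 nL compound, incubate 24 hr. Step four: add luciferase reagent, read luminescence 12 min later.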
GLP-1R inv ag: qHTS of GLP-1 Receptor Inverse Agonists (Inhibition Mode). Potency, µM (titrated, usually from 38.3 µM), actives largely listed as inhibitors. HEK293 GLP-1R CRE-luciferase, luminescence, 24 h; GLP-1R form is constitutively active. 410,000 compounds, 1.6% hits. Glucagon-like peptide 1 receptor (Homo sapiens), P43220. AID 624417, 2012; note: nearly all actives have a fitted effect of over 55% in size
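Seeding at 200 cells/uL, 12 h culture, 24 hr compound treatment, then luciferase reagent and a luminescence read; cells are HEK293 stably expressing a constitutively active GLP-1R plus cAMP-responsive luciferase.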
Hits are given with their value; – = inactive; ? = inconclusive; · = not tested or not shown; [ ] = another dose, or the depositor's remark. This is a sample that favours compounds with a hit; in the whole collection about 2.7% have one here. Calls come from the whole dose curve; as a rule, active = well fitted curve in the direction sought with a large enough effect; inconclusive = small, poorly fitted or top-dose-only effect, or another doubt; inactive = no such curve, though single readings can be large; an effect the other way counts as inactive or inconclusive.

SMILES	a7 integrin act	GLP1R ag	BRCA1 expr up	GLP1R cytotox	GLP-1R inv ag
COc1ccc2c(CNCc3cccs3)c(C(=O)O)n(Cc3ccccc3C)c2c1	·	·	·	–	–
COc1ccc(CC(=O)N/N=C(\C)c2cccnc2)cc1	–	–	–	–	–
NS(=O)(=O)c1ccc(CCNC(=O)c2cc(-c3ccc(Br)cc3)nc3ccccc23)cc1	–	–	–	11µM	?
COc1ccc(-c2noc(-c3cccnc3)n2)cc1OC	–	?	7.9µM	–	–
N/C(=N\OC(=O)/C=C/c1ccccc1)c1cccnc1	–	–	10µM	–	–
CN(C)S(=O)(=O)c1ccc(N2C(=O)CC2(/C=C/c2ccccc2)C(=O)NC2CCCC2)cc1 (stereo not given)	–	–	–	–	–
C=CCN1C(=O)NC(c2ccc(OC)cc2)(C(F)(F)F)S/C1=C(\C#N)c1nnc(N2CCOCC2)n1-c1ccccc1 (stereo not given)	–	–	–	10µM	?
Cc1ccc(NC(=O)/C=C/c2ccc3c(c2)OCO3)nc1	–	–	1.6µM	–	?
CNCCN(C)c1nc(-c2cccs2)nc2ccccc12	·	·	–	·	·
S=Cc1nc2ccccc2[nH]1	·	·	–	·	·
CN1CCN(C(=O)c2ccccc2N(Cc2ccccc2)S(=O)(=O)c2ccccc2)CC1	–	–	–	–	?
Cc1ccc2c(c1)c1c(c(=O)n(-c3ccccc3)c(=O)n1CC(=O)N1CCCC1)n2C	·	·	·	–	–
COc1ccc(N=N/C(=C\O)C(=O)c2cccs2)cc1	?	–	–	–	?
Cc1cc(C)n(CC(O)Cn2c3ccccc3c3ccccc32)c(=O)n1 (stereo not given)	–	–	–	–	–
c1ccc(-n2nnc3ccccc32)cc1	·	–	–	–	–
CC(=NNC(=S)N1CCN(C2CCCCCC2)CC1)c1ccccn1	–	–	?	0.32µM	–
COc1ccc(-c2cn(Cc3ccc(C)cc3)nn2)cc1	–	–	8.9µM	–	–
CCOC(=O)c1ccc(CN(Cc2ccc(Cl)cc2Cl)S(=O)(=O)c2ccc(F)c(C)c2)cc1	·	·	·	–	–
Cc1ccc2c(c1)C(=O)N1[C@H]3c4ccccc4OC[C@@H]3[C@H](c3ccccc3)[C@]1(C)C(=O)N2	–	–	–	–	11.2µM
CC(=O)NNC(=O)c1[nH]c2ccc(Br)cc2c1-c1ccccc1	–	–	–	–	10µM
O=C(OCc1ccccc1)N(CCCCN(CCCNCc1ccccc1)C(=O)OCc1ccccc1)CCCNCc1ccccc1	–	–	–	?	2.8µM
Nc1nnc(-c2ccc(Cl)cc2Cl)s1	–	–	10µM	–	–
Cc1cc(C)nc(Nc2ccc(O)cc2)n1	–	–	–	–	–
Fc1ccc(CSc2nnc(-c3ccccn3)o2)cc1	–	–	3.98µM	–	–
CC1=C(C(=O)Nc2ccccc2F)C(c2ccsc2)C2=C(CC(C)(C)CC2=O)N1 (stereo not given)	–	–	–	–	?
SMILES	a7 integrin act	GLP1R ag	BRCA1 expr up	GLP1R cytotox	GLP-1R inv ag
S=C(NCCc1cccc(Cl)c1)NC1CCCCC1	–	–	3.2µM	?	?
CSc1nc(C)cc(C)c1S(=O)(=O)c1ccccc1C	–	–	–	–	5µM
CC(C)Oc1ccc(CNC(=O)c2cccc(NC(=O)c3nsc4ccccc34)c2)cc1	·	·	·	–	?
CC(C)=CC(=O)Nc1nnc(-c2ccccc2C)s1	–	–	3.5µM	–	–
COc1cccc(C(=O)c2cn(CC(=O)Nc3cccc(Cl)c3C)c3nc(C)ccc3c2=O)c1	·	·	·	–	–
O=C(CSc1ncc(-c2ccc(F)cc2)[nH]1)N1CCCCC1	–	–	11µM	–	–
COc1ccc(S(=O)(=O)N2CCC(O)(c3ccc(Cl)cc3)CC2)cc1	–	–	–	–	?
O=[N+]([O-])c1ccc(O)c(C=Nc2ccc3c(c2)OCCO3)c1	–	–	11µM	–[1.53 µM]	–
CC(C)(C)c1ccc(C(=O)NCC2CCCN2S(=O)(=O)c2ccccc2)cc1 (stereo not given)	–	–	–	–	5µM
CCN(CC)c1ccc(/C=C2\C=Cc3ccccc32)cc1	·	·	4.5µM	·	·
